Screen size: about 39,000 compounds; about 3,300 (8.5%) were called active. The entries come from a sample that favours actives as a whole.
These compounds were tested on HepG2 (assay: cytotoxicity call (relative viability < 0.9)). Conditions: 10 µM.
C[C@H]1CCCCO[C@@H](CN(C)Cc2ccc3c(c2)OCO3)[C@@H](C)CN([C@@H](C)CO)C(=O)c2cc(NC(=O)Nc3ccc(F)cc3)ccc2O1 was tested, and the cytotoxicity call was “inactive”. With CN(C)CCCNC(=O)C[C@H]1CC[C@H]2[C@@H](COc3ccc(NC(=O)c4ccc5c(c4)OCO5)cc3C(=O)N2C)O1 the cytotoxicity call was “inactive”. C[C@H](CO)N1C[C@H](C)[C@H](CN(C)C(=O)Nc2ccc3c(c2)OCO3)Oc2c(NC(=O)C3CCOCC3)cccc2C1=O was tested, and the cytotoxicity call was “inactive”. C[C@@H]1CCCCO[C@H](CN(C)Cc2ccc3c(c2)OCO3)[C@H](C)CN([C@@H](C)CO)C(=O)c2cc(NC(=O)Nc3ccccc3)ccc2O1 was tested, and the cytotoxicity call was “inactive”. With C[C@@H]1CCCCO[C@H](CN(C)C(=O)CCC(F)(F)F)[C@@H](C)CN([C@H](C)CO)C(=O)c2cc(NC(=O)CCC(F)(F)F)ccc2O1 the cytotoxicity call was “inactive”. For C[C@@H]1CCCCO[C@@H](CN(C)CC2CCCCC2)[C@@H](C)CN([C@@H](C)CO)C(=O)c2cc(NC(=O)Nc3cccc4ccccc34)ccc2O1, the cytotoxicity call was “active”. For CCC[C@@H](O)C#Cc1cnc2c(c1)C(=O)N([C@H](C)CO)C[C@H](C)[C@H](CN(C)S(=O)(=O)c1ccccc1)O2, the cytotoxicity call was “inactive”. C[C@H](CO)N1C[C@H](C)[C@@H](CN(C)Cc2ccc(C(F)(F)F)cc2)Oc2c(NC(=O)NC3CCCCC3)cccc2C1=O was tested, and the cytotoxicity call was “inactive”. In the case of O=C(O)CCN1C(=O)NC2(CCCC2)C1=O, the cytotoxicity call is reported as “inactive”. In the case of C[C@@H]1CCCCO[C@H](CN(C)Cc2ccccc2)[C@H](C)CN([C@H](C)CO)C(=O)c2cc(NC(=O)Nc3cccc4ccccc34)ccc2O1, the cytotoxicity call is reported as “active”. For Cc1noc(C)c1NC(=O)N(C)C[C@H]1Oc2ccc(NC(=O)C3CC3)cc2CC(=O)N([C@@H](C)CO)C[C@@H]1C, the cytotoxicity call was “inactive”. OCC1c2ccccc2-c2ccccc21 was tested, and the cytotoxicity call was “inactive”. C[C@H](CO)N1C[C@H](C)[C@@H](CN(C)C(=O)Nc2ccc(C(F)(F)F)cc2)OCCCC[C@H](C)Oc2ccc(NC(=O)CCC(F)(F)F)cc2C1=O was tested, and the cytotoxicity call was “active”. In the case of CN(C)c1ccc(O)c2c1C[C@@H]1C[C@@H]3[C@@H](N(C)C)C(=O)C(C(N)=O)=C(O)[C@]3(O)C(=O)[C@H]1C2=O, the cytotoxicity call is reported as “inactive”. For Cn1c(=O)c2c(ncn2CC(=O)Nc2nc3ccccc3[nH]2)n(C)c1=O, the cytotoxicity call was “inactive”. In the case of COc1cc(O)cc(O)c1C(=O)c1ccccc1, the cytotoxicity call is reported as “active”. For COc1ccc(NC(=O)Nc2ccc3c(c2)C(=O)N([C@H](C)CO)C[C@@H](C)[C@@H](CN(C)S(=O)(=O)c2ccc(F)cc2)OCCCC[C@H](C)O3)cc1, the cytotoxicity call was “inactive”. With COCC(=O)N1C[C@H](C)[C@H](OC)CN(C)C(=O)c2ccc(NC(=O)Nc3ccccc3)cc2OC[C@H]1C the cytotoxicity call was “inactive”. In the case of O=C(O)c1c(Br)c(Br)c(Br)c(Br)c1-c1c2ccc(=O)cc-2oc2cc(O)ccc12, the cytotoxicity call is reported as “inactive”. For Cc1ccc(S(=O)(=O)Nc2ccc3c(c2)C(=O)N([C@@H](C)CO)C[C@H](C)[C@H](CN(C)C(=O)Nc2cccc4ccccc24)OCCCC[C@H](C)O3)cc1, the cytotoxicity call was “inactive”. CC(C)N(C[C@H]1O[C@@H](n2cnc3c(N)ncnc32)[C@H](O)[C@@H]1O)[C@H]1C[C@@H](CCc2nc3ccc(C(C)(C)C)cc3[nH]2)C1 was tested, and the cytotoxicity call was “active”. With C[C@@H]1CN([C@@H](C)CO)C(=O)c2cc(NC(=O)Nc3cccc4ccccc34)ccc2O[C@@H](C)CCCCO[C@@H]1CN(C)S(=O)(=O)c1ccc(F)cc1 the cytotoxicity call was “inactive”. Cc1noc(C)c1NC(=O)Nc1ccc2c(c1)C(=O)N([C@H](C)CO)C[C@@H](C)[C@H](CN(C)Cc1ccc(C(F)(F)F)cc1)OCCCC[C@@H](C)O2 was tested, and the cytotoxicity call was “inactive”. For C[C@@H]1CCCCO[C@H](CN(C)C(=O)NC2CCCCC2)[C@@H](C)CN([C@@H](C)CO)C(=O)c2cc(NS(=O)(=O)c3cccs3)ccc2O1, the cytotoxicity call was “inactive”. COc1ccccc1-c1ccc2c(c1)O[C@@H](CN(C)C(=O)c1ccncc1)[C@@H](C)CN([C@@H](C)CO)S2(=O)=O was tested, and the cytotoxicity call was “inactive”. For N=C(N)NCCCCN.O=S(=O)(O)O, the cytotoxicity call was “inactive”. With C[C@H]1CN([C@@H](C)CO)C(=O)c2cccc(NC(=O)Nc3ccccc3)c2O[C@@H]1CN(C)C(=O)Nc1ccc(C(F)(F)F)cc1 the cytotoxicity call was “inactive”. For C[C@H](CO)N1C[C@H](C)[C@H](CN(C)S(=O)(=O)c2ccc(F)cc2)Oc2ccc(NC(=O)C3CC3)cc2CC1=O, the cytotoxicity call was “inactive”. C[C@@H]1CN([C@@H](C)CO)C(=O)Cc2cc(NS(C)(=O)=O)ccc2O[C@H]1CN(C)C(=O)Nc1ccc(C(F)(F)F)cc1 was tested, and the cytotoxicity call was “inactive”. Cn1cnc(S(=O)(=O)N2C[C@@H](O)COC[C@H]3O[C@H](CC(=O)NC4Cc5ccccc5C4)CC[C@@H]32)c1 was tested, and the cytotoxicity call was “inactive”. For COc1cccc(NC(=O)N(C)C[C@@H]2Oc3ncc(C#Cc4ccncc4)cc3C(=O)N([C@@H](C)CO)C[C@H]2C)c1, the cytotoxicity call was “inactive”. For COc1ccc2c(c1)c(CC(=O)OCC(=O)O)c(C)n2C(=O)c1ccc(Cl)cc1, the cytotoxicity call was “inactive”. COc1ccc(S(=O)(=O)Nc2ccc3c(c2)CC(=O)N([C@@H](C)CO)C[C@@H](C)[C@@H](CN(C)S(C)(=O)=O)O3)cc1 was tested, and the cytotoxicity call was “inactive”. O=C(Nc1nccs1)[C@@H]1[C@@H](CO)[C@@H]2Cn3c(cccc3=O)[C@H]1N2C(=O)C1CC1 was tested, and the cytotoxicity call was “inactive”. In the case of Cc1ccc(S(=O)(=O)N(C)C[C@H]2Oc3ccc(NS(=O)(=O)c4c(C)noc4C)cc3CC(=O)N([C@@H](C)CO)C[C@@H]2C)cc1, the cytotoxicity call is reported as “inactive”. For C[C@@H]1CN([C@H](C)CO)C(=O)c2cc(NC(=O)Nc3ccc4c(c3)OCO4)ccc2O[C@@H](C)CCCCO[C@@H]1CN(C)CC1CCCCC1, the cytotoxicity call was “inactive”. In the case of C[C@H](CO)N1C[C@H](C)[C@@H](CN(C)Cc2ccc(-c3ccccc3)cc2)Oc2ccc(NS(=O)(=O)c3ccc(Cl)cc3)cc2CC1=O, the cytotoxicity call is reported as “inactive”. C[C@@H]1CN([C@@H](C)CO)C(=O)Cc2cc(NC(=O)Nc3cccc4ccccc34)ccc2O[C@@H]1CN(C)C(=O)NC1CCCCC1 was tested, and the cytotoxicity call was “active”. C[C@@H]1CCCCO[C@H](CN(C)C(=O)C2CCCCC2)[C@H](C)CN([C@H](C)CO)C(=O)c2cc(NS(=O)(=O)c3cccs3)ccc2O1 was tested, and the cytotoxicity call was “inactive”. For C[C@H]1CN([C@@H](C)CO)C(=O)Cc2cc(NC(=O)Nc3cccc(C(F)(F)F)c3)ccc2O[C@H]1CN(C)S(=O)(=O)c1ccc(Oc2ccccc2)cc1, the cytotoxicity call was “active”. In the case of CNc1cc(=O)n(C)c(=O)n1C, the cytotoxicity call is reported as “inactive”. For CO[C@@H]1CN(C)C(=O)c2cc(NS(C)(=O)=O)ccc2OC[C@H](C)N(C(=O)C2CCCCC2)C[C@H]1C, the cytotoxicity call was “inactive”. In the case of C[C@@H]1CCCCO[C@H](CN(C)C(=O)C2CCCCC2)[C@@H](C)CN([C@@H](C)CO)C(=O)c2cc(NC(=O)Cc3ccccc3)ccc2O1, the cytotoxicity call is reported as “inactive”.

From the antibiotic and cytotoxicity screens of Wong et al. (2023)
